Screening results (PubChem BioAssay)
Hits are enriched below; roughly 12% of the tested compounds scored in any of these assays.
Pf growth 96h – P. falciparum growth inhibition at 96 hours; P. falciparum luciferase reporter growth, 96 h; Potency, µM (series often up to 28.7 µM), for inactives: at the top dose activity change, negative = inhibition, actives largely listed as inhibitors; 320,000 compounds, 6.9% hits; further: potency means the concentration at half of the fitted maximal effect; on the % scale 0 is the no-effect control and ±100 the full control effect
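Parasite growth measured via integrated firefly luciferase reporter in P. falciparum. Infected erythrocytes at 2% hematocrit, 0.05% parasitemia final were treated 96 hours at 37 C under 5% CO2, and luminescence was read.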
SARS PLpro yeast-1 – SARS-CoV PLP inhibition in yeast; S. cerevisiae expressing SARS-CoV PLpro, growth rescue; Potency, µM (highest dose often 32.9 µM), for inactives: at the top dose activity, positive = growth rescue, usual class: activators; 330,000 compounds, 0.19% hits; AID 485353; calls by dose curve; further: potency means the concentration at half of the fitted maximal effect; 0% is about no effect; nearly all actives have a fitted effect of over 55% in size
NS1 inh – inhibitors of influenza NS1 protein function; 270,000 compounds, 0.4% hits; AID 2326; Potency, µM (titrated, usually from 46.1 µM), for the others: at the top dose activity, positive = more growth; calls by dose curve; further: potency means the concentration at half of the fitted maximal effect; actives are rising curves; nearly all actives have a fitted effect of over 50% in size
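Read-out: OD600 growth recovery of NS1-expressing budding yeast. Cells grown overnight at 30C in -URA glucose medium, washed, resuspended and diluted 1:100 in 2% galactose assay medium, pH 6.0. Same strain lacking NS1 served as positive control.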
Pf growth 48h – inhibits P. falciparum growth in the first generation, 48 h; P. falciparum luciferase growth in erythrocytes, 48 h; Potency, µM (doses to about 28.7 µM), for inactives: at the top dose activity change, negative = inhibition, most hits filed as inhibitors; 310,000 compounds, 5.9% hits; AID 504832; further: potency means the concentration at half of the fitted maximal effect; on the % scale 0 is the no-effect control and ±100 the full control effect
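Parasite viability was followed by luminescence of a genomically integrated firefly luciferase. Cultures held 0.1% parasitemia at 2% hematocrit (final), incubated under 5% CO2 at 37 C.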
AMA1 RON2 block – disrupts binding of P. falciparum AMA1 to RON2; AlphaScreen AMA1-biotinylated RON2 peptide binding; 360,000 compounds, 0.2% hits; AID 720542; Potency, µM (top dose mostly 58.2 µM), inactives show top-dose activity change, negative = inhibition, most hits filed as inhibitors;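 further: potency means the concentration at half of the fitted maximal effect; 0% = vehicle wells and -100% = peptide control; nearly all actives have a fitted effect of over 45% in size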
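AMA1 (3D7) with his tag at 25 nM final met compounds first, then biotinylated RON2 peptide at 25 nM; detection used donor plus acceptor beads, 10 µg/mL apiece, read by AlphaScreen after 30 min at room temperature.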
HCV inh – inhibitors of hepatitis C virus infection; Huh7.5.1 HCVcc-Cre infection, luciferase reporter, 44 h; Potency, µM (highest dose often 41.8 µM), without a hit: top-dose activity change, negative = inhibition, usual class: inhibitors; 340,000 compounds, 3.4% hits; further: potency means the concentration at half of the fitted maximal effect; on the % scale 0 is the no-effect control and ±100 the full control effect
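Infectious HCV cell culture screen: compound-treated cells (1,000/well, pre-plated 4 h) are infected with HCVcc-Cre at roughly 0.5 moi and grown 44 h. Infection is quantified by luciferase signal after 15 min substrate incubation at room temperature.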
SARS PLpro yeast-2 – Inhibits SARS-CoV PLP in yeast, hit validation | AID 652038 | shares compounds with SARS PLpro yeast-1 | calls only | yeast expressing SARS-CoV PLpro, growth phenotype rescue | 1,000 compounds, 19% hits; call rule not given here
The depositor's hits bear a star; ! = not active in a repeat. Unless noted, the call rests on the fitted dose curve; in most records, active means well fitted curve in the direction sought with a large enough effect; inconclusive means small, poorly fitted or top-dose-only effect, or another doubt; inactive means no such curve, though single readings can be large; an effect the other way counts as inactive or inconclusive.

What do the screens show for `COc1ccc(C(=O)Cn2nnc(-c3ccccc3F)n2)cc1`?
Pf growth 96h: 45.8%; SARS PLpro yeast-1: -2.5%; NS1 inh: -14.3%; Pf growth 48h: 32.6%; AMA1 RON2 block: 4.8%; HCV inh: inconclusive

Results for CCOC(=O)c1cnc2cc(F)c(F)cc2c1N1CCOCC1 ?
Pf growth 96h: -1.0%; SARS PLpro yeast-1: 1.3%; NS1 inh: -0.8%; Pf growth 48h: -4.7%; AMA1 RON2 block: -2.4%; HCV inh: -21.9%

What do the screens show for `COC(=O)[C@]12CCCCC=C1N(Cc1ccc(Cl)cc1Cl)C(=O)[C@H](CC(=O)N1CCOCC1)C2`?
AMA1 RON2 block: -4.7%

What do the screens show for `O=S(=O)(c1ccc(F)cc1)N1CC2CCCN2c2ccc(C(F)(F)F)cc21` (stereo unspecified)?
Pf growth 96h: inconclusive; SARS PLpro yeast-1: -3.4%; NS1 inh: 10.4%; Pf growth 48h: inconclusive; AMA1 RON2 block: -3.8%; HCV inh: inconclusive

Results for O=C(CCC(=O)N1CCSc2ccccc21)NC1CCCCC1 ?
Pf growth 96h: inconclusive; SARS PLpro yeast-1: 2.1%; NS1 inh: 22.8%; Pf growth 48h: 10.1%; AMA1 RON2 block: 17.1%; HCV inh: 1.7%

What do the screens show for `O=C(N/N=C/c1sc2ccccc2c1O)c1ccccc1`?
Pf growth 96h: inconclusive; SARS PLpro yeast-1: 3.98µM*; NS1 inh: -43.2%; Pf growth 48h: 4.65µM*; AMA1 RON2 block: 43.7%; HCV inh: 4.47µM*; SARS PLpro yeast-2: inactive

Results for COc1cccc(C(c2nnnn2CS(=O)(=O)c2ccc(C)cc2)N2CCN(C)CC2)c1OC (stereo unspecified) ?
Pf growth 96h: 34.2%; SARS PLpro yeast-1: 6.3%; NS1 inh: -1.4%; Pf growth 48h: inconclusive; AMA1 RON2 block: -11.5%; HCV inh: 10.2%

What do the screens show for `CCOc1ncccc1C(=O)OCC(=O)Nc1ccc2c(c1)CCC2`?
SARS PLpro yeast-1: inconclusive; AMA1 RON2 block: 10.2%; HCV inh: 0.8%; SARS PLpro yeast-2: inactive

How did COc1cc(C(=O)Nc2nnc(SCC(=O)NCC3CCCO3)s2)cc(OC)c1OC (stereo unspecified) do in these assays?
Pf growth 96h: inconclusive; SARS PLpro yeast-1: 4.47µM*; NS1 inh: 8.5%; Pf growth 48h: -11.3%; AMA1 RON2 block: 6.6%; HCV inh: 3.0%; SARS PLpro yeast-2: inactive

Results for Cc1ccc(-n2nc3c(N4CCC(C(=O)NCc5ccc(C)o5)CC4)nnc(C)c3c2C)cc1 ?
Pf growth 96h: 10.4µM*; SARS PLpro yeast-1: inconclusive; NS1 inh: 9.2%; Pf growth 48h: inconclusive; AMA1 RON2 block: 5.9%; HCV inh: inconclusive; SARS PLpro yeast-2: inactive

What do the screens show for `COc1ccc(CN(C)C(c2ccccc2)c2nnnn2-c2ccccc2C)c(OC)c1C` (stereo unspecified)?
Pf growth 96h: -12.9%; SARS PLpro yeast-1: -11.5%; NS1 inh: -37.0%; Pf growth 48h: inconclusive; AMA1 RON2 block: -7.0%; HCV inh: -27.7%

How did COc1ccc(S(=O)(=O)N2CCCCC2)cc1NC(=O)[C@@H]1CCCN1C(=O)c1cccs1 do in these assays?
Pf growth 96h: inconclusive; SARS PLpro yeast-1: -2.3%; Pf growth 48h: inconclusive; AMA1 RON2 block: 1.4%; HCV inh: -26.6%

What do the screens show for `COc1ccccc1N(CC(O)Cn1ccnc1C)S(=O)(=O)c1ccccc1` (stereo unspecified)?
Pf growth 96h: 54.1%; SARS PLpro yeast-1: -0.6%; Pf growth 48h: -8.6%; AMA1 RON2 block: -6.5%; HCV inh: 9.0%

How did c1ccc(Cn2nnc3c(NCc4ccc5c(c4)OCO5)nc(C4CC4)nc32)cc1 do in these assays?
SARS PLpro yeast-1: -0.1%; NS1 inh: 15.1%; Pf growth 48h: 0.8%; AMA1 RON2 block: -7.0%; HCV inh: 8.4%

What do the screens show for `O=C(NC1CC1)c1sc2ccccc2c1Cl`?
Pf growth 96h: 0.0%; SARS PLpro yeast-1: -3.1%; NS1 inh: -6.3%; Pf growth 48h: 65.6%; AMA1 RON2 block: -12.6%; HCV inh: -7.1%

Results for COc1ccccc1/C=C/C=N/N1CCN(Cc2ccc(Cl)cc2)CC1 ?
Pf growth 96h: inconclusive; SARS PLpro yeast-1: -9.2%; NS1 inh: -48.5%; Pf growth 48h: inconclusive; AMA1 RON2 block: inconclusive; HCV inh: inconclusive

How did NC(=S)N/N=C/c1ccccc1OCc1cccc(Cl)c1 do in these assays?
Pf growth 96h: 9.28µM*; SARS PLpro yeast-1: 15.8µM*; NS1 inh: 6.2%; Pf growth 48h: 13.1µM*; AMA1 RON2 block: 0.5%; HCV inh: 11.2µM*; SARS PLpro yeast-2: inconclusive

Results for CN(C)C1CCN(Cc2cc(COCc3ccccc3)c3cccnc3c2O)C1 (stereo unspecified) ?
Pf growth 96h: inconclusive; SARS PLpro yeast-1: 10µM*!; Pf growth 48h: 0.828µM*; SARS PLpro yeast-2: inconclusive

How did COc1ccc(C(=O)Nc2ccc(NC(C)=O)cc2)cc1S(=O)(=O)N1CCCCC1C (stereo unspecified) do in these assays?
Pf growth 96h: inconclusive; SARS PLpro yeast-1: -0.9%; Pf growth 48h: inconclusive; AMA1 RON2 block: -9.6%; HCV inh: inconclusive

Results for O=C(CSc1nncn1-c1ccccc1)Nc1cc(F)ccc1F ?
Pf growth 96h: 0.0%; SARS PLpro yeast-1: -4.2%; NS1 inh: 0.2%; Pf growth 48h: 44.0%; AMA1 RON2 block: -5.0%; HCV inh: 3.5%

How did O=C(CCn1cnc(-c2ccccc2)c1-c1ccccc1)N/N=C/c1ccccc1O do in these assays?
Pf growth 96h: 0.0%; SARS PLpro yeast-1: 10µM*; NS1 inh: -26.8%; Pf growth 48h: 0.0%; AMA1 RON2 block: 33.2%; HCV inh: inconclusive; SARS PLpro yeast-2: inactive

How did Cc1cccc(C(C)C)c1NC(=O)Cc1ccc(S(=O)(=O)N2CCOCC2)s1 do in these assays?
Pf growth 96h: inconclusive; SARS PLpro yeast-1: 4.8%; Pf growth 48h: -3.0%; AMA1 RON2 block: -2.5%; HCV inh: -8.2%

How did Cc1ccc(C)c(N2CCN(C(=O)C3CCCN(S(=O)(=O)c4c(C)[nH]c(=O)[nH]c4=O)C3)CC2)c1 (stereo unspecified) do in these assays?
Pf growth 96h: 0.0%; SARS PLpro yeast-1: 10µM*; NS1 inh: -1.2%; AMA1 RON2 block: 7.4%; HCV inh: 18.5%; SARS PLpro yeast-2: inactive

How did O=C(Nc1nc2ccc(F)cc2s1)c1cccc(S(=O)(=O)N2CCc3ccccc32)c1 do in these assays?
Pf growth 96h: inconclusive; SARS PLpro yeast-1: 3.16µM*; NS1 inh: 13.5%; Pf growth 48h: -2.2%; AMA1 RON2 block: -10.9%; HCV inh: inconclusive; SARS PLpro yeast-2: inactive

Results for Cc1cc2c(cc1S(=O)(=O)N1CCN(c3ccc(Cl)cc3)CC1)OCCN2C ?
Pf growth 96h: -22.5%; SARS PLpro yeast-1: 0.891µM*; NS1 inh: 6.6%; Pf growth 48h: -18.8%; AMA1 RON2 block: inconclusive; HCV inh: inconclusive; SARS PLpro yeast-2: inactive
